Laboratory results: PubChem BioAssay AID2528 (National Center for Advancing Translational Sciences (NCATS), 2010)
In all, about 350,000 compounds went through this assay and about 700 (0.2%) were called active. The list comes from a sample in which actives are over-represented; it also holds similar structures and randomly drawn compounds. A number with no mark means an inactive call. Calls come from the whole dose curve; as a rule, active = well fitted inhibition curve with a large enough effect; inconclusive = small, poorly fitted or top-dose-only effect; inactive = flat fitted curve, though single readings scatter.

These compounds were tested against RecQ-like DNA helicase BLM (Homo sapiens) (UniProt P54132) (assay: qHTS Assay for Inhibitors of Bloom's syndrome helicase (BLM)). Conditions: recombinant BLM DNA unwinding, fluorescence dequenching; series mostly up to 56.1 µM; activity change, negative = inhibition: at the top concentration.
RecQ-like DNA helicase BLM (Homo sapiens), sequence (P54132 whole entry, looked up): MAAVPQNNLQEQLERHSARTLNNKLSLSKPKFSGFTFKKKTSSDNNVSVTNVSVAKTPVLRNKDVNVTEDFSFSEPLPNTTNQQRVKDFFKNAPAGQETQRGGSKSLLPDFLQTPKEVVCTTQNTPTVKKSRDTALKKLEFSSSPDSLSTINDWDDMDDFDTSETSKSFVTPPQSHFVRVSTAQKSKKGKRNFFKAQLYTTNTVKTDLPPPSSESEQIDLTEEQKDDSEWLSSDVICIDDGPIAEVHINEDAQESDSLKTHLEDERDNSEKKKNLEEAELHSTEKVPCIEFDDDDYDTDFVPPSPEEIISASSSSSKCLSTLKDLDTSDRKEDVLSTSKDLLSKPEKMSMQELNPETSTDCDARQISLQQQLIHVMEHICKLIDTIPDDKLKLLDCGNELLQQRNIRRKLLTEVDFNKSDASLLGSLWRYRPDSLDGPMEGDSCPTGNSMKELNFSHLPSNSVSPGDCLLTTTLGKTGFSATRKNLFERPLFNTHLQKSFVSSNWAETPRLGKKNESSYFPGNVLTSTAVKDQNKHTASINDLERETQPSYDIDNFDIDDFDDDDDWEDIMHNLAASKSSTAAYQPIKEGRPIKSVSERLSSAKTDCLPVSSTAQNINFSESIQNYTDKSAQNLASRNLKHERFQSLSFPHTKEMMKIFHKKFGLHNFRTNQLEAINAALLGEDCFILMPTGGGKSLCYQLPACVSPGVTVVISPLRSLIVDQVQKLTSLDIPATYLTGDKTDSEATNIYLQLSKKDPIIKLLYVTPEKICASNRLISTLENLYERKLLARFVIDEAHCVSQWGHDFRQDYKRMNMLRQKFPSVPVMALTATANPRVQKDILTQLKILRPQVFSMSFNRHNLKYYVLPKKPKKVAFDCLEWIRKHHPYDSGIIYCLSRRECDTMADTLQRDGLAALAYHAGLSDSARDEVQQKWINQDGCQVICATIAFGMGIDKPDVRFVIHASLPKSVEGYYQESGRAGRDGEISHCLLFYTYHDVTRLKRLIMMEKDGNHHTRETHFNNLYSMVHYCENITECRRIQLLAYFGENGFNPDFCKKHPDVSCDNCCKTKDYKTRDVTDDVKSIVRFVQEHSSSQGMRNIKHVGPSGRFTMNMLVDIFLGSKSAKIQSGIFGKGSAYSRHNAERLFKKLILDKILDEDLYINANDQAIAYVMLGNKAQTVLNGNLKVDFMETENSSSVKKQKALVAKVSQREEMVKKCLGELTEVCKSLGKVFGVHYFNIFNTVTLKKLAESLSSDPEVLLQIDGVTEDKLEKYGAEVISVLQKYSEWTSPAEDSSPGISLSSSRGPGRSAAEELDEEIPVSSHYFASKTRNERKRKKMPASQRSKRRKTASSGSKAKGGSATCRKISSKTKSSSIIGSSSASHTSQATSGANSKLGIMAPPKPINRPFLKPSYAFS
Source text: Survival of cells and the faithful propagation of the genome depend on elaborate mechanisms of detecting and repairing DNA damage. Treatment of advanced cancer relies on radiation therapy or chemotherapy, which kill cancer cells by causing extensive DNA damage. It is often found, that cancer cells develop resistance to therapy through enhanced activity of DNA repair functions; this has led to an increased interest in developing drugs that interfere with DNA repair, which could sensitize cancer cells to conventional therapy.
This validation qHTS assay pertains to human BLM, which is important in resolving abnormal DNA structures formed during replication or homologous recombination. Shutting down the expression of BLM leads to chromosomal instability and higher radiation sensitivity in cultured cells.
The validation assay was a fluorescence quenching based kinetic qHTS for BLM Helicase DNA unwinding. The activity was measured as ATP-dependent separation of a 20-bp DNA duplex extended by 30-nt single-stranded tails (forked duplex). The forked DNA substrate was tagged with rhodamine fluorophore (carboxytetramethyl rhodamine, TAMRA) and BHQ-2 (Black Hole Quencher 2) dark quencher. Strand separation results in an increase in the fluorescence of TAMRA (excitation 525 nm, emission 598 nm). This substrate construct operates in a red-shifted region where very few compound library members have been noted to fluoresce (PubChem AIDs 593 and 594). An additional feature of the assay is the inclusion of 2.5 ug/ml poly (dIdC), to reduce interference by compounds such as DNA intercalators, a major source of false inhibitors.
Ian Hickson, University of Oxford
Opher Gileadi, Structural Genomics Consortium, University of Oxford
Screening Center PI: Austin, C.P.
Screening Center: NIH Chemical Genomics Center [NCGC]
Three uL of reaction buffer (25 mM Tris-HCl (pH 8.0), 5 mM NaCl, 2 mM MgCl2, 1mM DTT, 0.01% Tween- 20, and 2.5 ug/ml poly(dI-dC), including enzyme (50 nM BLM), were dispensed into a 1536-well Greiner black assay plate via solenoid-valve based nanoliter dispensers. Compounds (23 nl each in columns 5-48) and control (23 nl each in column 2 as dose-response) were transferred via a Kalypsys pintool equipped with a 1536-pin array. The plates were incubated for 15 min at room temperature, and then 1 ul of substrates (200 nM DNA and 2 mM ATP, final concentrations) was added to start the reaction. The plate was transferred into a ViewLux high-throughput CCD imager where the reaction progress was measured in a discontinuous kinetic mode (two reads spaced 2 hours apart, with intermediate room temperature incubation of the covered assay plate) by using standard red-fluorescence optics (excitation filter 525 nm, emission filter 598 nm). Enzyme-free and vehicle (DMSO) controls were included for signal normalization.
Note: nearly all actives have a fitted effect of over 35% in size.
Potency is the fitted concentration of half-maximal effect.

Row | SMILES | activity change, negative = inhibition | Potency
1 | CC1(C)OC2CO[C@]3(COS(N)(=O)=O)OC(C)(C)OC3C2O1 (stereo partly drawn) | -7.65% | 
2 | Cc1ccc(-c2nnc(SCC(=O)NCc3ccccc3)nc2-c2ccc(C)cc2)cc1 | -9.64% | 
3 | O=C(c1cnccn1)N1CCC2(CCN(Cc3cc(C(F)(F)F)cc(C(F)(F)F)c3)CC2)CC1 | -6.6% | 
4 | CN1C(=O)CN2CCc3ccccc3C2c2cc(Cl)ccc21 (stereo not drawn) | 3.82% | 
5 | O=C(O)c1ccc(/C=C2/SC(=S)N(c3cccc(C(F)(F)F)c3)C2=O)cc1 | -13.8% | 
6 | COC(=O)C1(C)C=CCN1C(=O)c1ccccc1 (stereo not drawn) | -5.29% | 
7 | O=c1c(-c2cc(F)cc(F)c2)nc2cnc(Oc3ccccc3)nc2n1C[C@H]1CCCO1 | -7.56% | 
8 | C=C1O[C@@](CO)(n2cnc3c(N)ncnc32)[C@H](O)[C@@H]1O | 0.613% | 
9 | Cc1ccc(C(=O)O)cc1-c1ccc(/C=C2\SC(=O)N(CC(=O)Nc3ccc4c(c3)OCO4)C2=O)o1 |  | 25.1 µM (active)
10 | CCCCC/C=C\C/C=C\C/C=C\CCCCC(=O)NCC(=O)O | -0.391% | 
11 | C=C1CCN(C(CC(C)C)C(=O)N2CCOCC2)S(=O)(=O)c2ccccc21 (stereo not drawn) | -13.3% | 
12 | COc1cccc(-c2cc(NCCc3c[nH]c4ccc(OC)cc34)ncn2)c1 | -17% | 
13 | CC(C)C(N)C(=O)OCCOCn1cnc2c(=O)[nH]c(N)nc21 (stereo not drawn) | -7.58% | 
14 | O=C(c1cc2c(s1)CCC2)N1CCN(c2ccccc2)CC1 |  | 12.6 µM (active)
15 | COc1ccc(N2CCN(C(=O)CSCc3nc(-c4ccccc4Cl)oc3C)CC2)cc1 | -3.38% | 
16 | COc1ccc(C2(C#N)CCC(C(=O)O)CC2)cc1OC1CCCC1 (stereo not drawn) | 3.05% | 
17 | O=C(O)C[C@@H]1NC(=O)[C@H](Cc2ccccc2)NC1=O | 0.405% | 
18 | Cc1ccc(-c2nc(SCc3ccc(Br)cc3)n3[nH]c(=O)cc3n2)cc1 |  | 28.2 µM (active)
19 | COc1ccc(NC(=O)COCc2cc(-c3ccco3)on2)cc1 | 0.68% | 
20 | N[C@@H](C(=O)O)c1ccc(P(=O)(O)O)cc1 | 1.25% | 
21 | O=C(c1ccncc1)N1CCC2(CCCN(C(c3ccccc3)c3ccccc3)C2)CC1 | -8.72% | 
22 | Cc1ccc(N=C2NC(=O)/C(=C/C=C/c3ccco3)S2)cc1C |  | 11.2 µM (active)

Row | SMILES | activity change, negative = inhibition | Potency
23 | CC(C)(O)CCC(O)[C@@](C)(O)C1CC[C@]2(O)C3=CC(=O)C4CC(O)C(O)C[C@]4(C)C3CC[C@]12C (stereo partly drawn) | 5.66% | 
24 | O=C(NCc1cccs1)c1cc(-c2ccccn2)nc2ccc(Br)cc12 | -5.47% | 
25 | C[C@H]1CC[C@H](C(=O)O)N[C@@H]1c1ccc(C#Cc2ccccc2)cc1 | 6.21% [at 12.4 µM] | 
26 | CCCS(=O)(=O)c1ncc(Cl)c(C(=O)Nc2scc(-c3ccccc3)c2C(=O)OCC)n1 | 0.746% | 
27 | CC(=O)Oc1c2c(c3c(c1CC=C(C)C)O[C@@]14C(=CC5CC1C(C)(C)OC4(C/C=C(\C)C(=O)O)C5=O)C3=O)OC(C)(CCC=C(C)C)C=C2 (stereo partly drawn) | -15.4% | 
28 | Cc1cccc(-c2nc(SCc3ccc(Br)cc3)n3[nH]c(=O)cc3n2)c1 | -2.52% | 
29 | Cc1cccc(C)c1NC(=O)NC1=CCCN1C | -6.49% | 
30 | COc1c(O)c2c(=O)cc(OC)c3c4c(OC)cc(=O)c5c(O)c(OC)c6c(c(c1C[C@@](C)(O)[C@H]6C(C)=O)c23)c54 | -7.75% | 
31 | Cn1c2ccccc2c(=O)c2c(=O)n(Cc3ccco3)c(COc3ccccc3)nc21 |  | 8.91 µM (active)
32 | CCOC(=O)c1c(SCC(=O)Nc2cccc(C)c2C)nc(=O)[nH]c1C | -1.44% | 
33 | O=C(OCc1ccccc1)c1ccc(O)cc1 | -3.18% | 
34 | c1ccc(CSc2nnc(-c3ccco3)c(-c3ccco3)n2)cc1 |  | 14.1 µM (active)
35 | O=S(O)S(=O)(=O)O |  | inactive
36 | Cc1ccc(/C=C(\C#N)C(=O)Nc2cccc3ncccc23)o1 |  | 7.94 µM (active)
37 | CCOC(=O)Cn1c(=O)sc2cccc(Cl)c21 | 0.848% | 
38 | CCOC(=O)c1c(N)n(-c2cccc(C)c2C)c2nc3ccccc3nc12 | -6.93% | 
39 | COc1ccc(Nc2ncc3c(n2)CCN(C(=O)OC(C)(C)C)C3)cc1 | 0.835% | 
40 | CCc1ccc(NC(=O)c2cnc3c(-c4ccccc4)c(C)nn3c2C)cc1 | -1.21% | 
41 | Cc1ccc(NC(=O)CSc2nc(CSc3ccc(C)cc3)cc(=O)[nH]2)cc1 | -5.28% | 
42 | CCOC(=O)C1CCCN(C(=O)c2ccc3c(c2)sc2nc(-c4ccc(CC)cc4)cn23)C1 (stereo not drawn) | -2.58% | 
43 | COC(=O)[C@@H]1C[C@@]2(O)[C@H](O)[C@H](O)[C@H](O)C[C@H]2N1CC1CCCCC1 | -8.47% | 
